Data as given in PubChem BioAssay AID2732 (Emory University Molecular Libraries Screening Center, 2010).
In all, about 220,000 compounds went through this assay and about 8,200 (3.7%) were called active. Only a selection was taken, and actives are over-represented in it overall. Values without a mark were called inactive.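 The calls were made as follows: active = compounds that reduced the stress-induced luciferase reporter signal by more than about 70% of percent inhibition (limit read from the data); inactive = the rest.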

Assay: inhibitors of CHOP promoter induction, primary screen, cell-based, unfolded protein response, luciferase reporter (AID 2732);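 also: 0% = tunicamycin plus vehicle and 100% = wells without tunicamycin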
Details: CHO-K1 CHOP-promoter luciferase, tunicamycin-induced, 15-18 h; at 10 µM; active compounds read high
`O=c1c2ccccc2c(-c2ccccc2)nn1-c1ccccn1` showed an inhibition of 38.6%. `CC(C)NC(=O)c1ccc(Cl)cc1Cl` showed an inhibition of 12.1%. With `CCCOc1ccccc1C1CC(=O)Nc2cc3c(cc21)OCO3` (stereo not given) the inhibition was 85.8% (active). `Cc1ccc(-n2c(=O)cc(N3CCN(Cc4ccccc4)CC3)[nH]c2=O)cc1` showed an inhibition of -31.4%. For `Cn1c(=O)c2c(-c3cccc(Br)c3)c(C#N)c(N)nc2n(C)c1=O`, the inhibition was 3.49%. Work on `Cc1ccc(-n2nc3cc(Cl)c(NC(=O)c4ccco4)cc3n2)cc1` yielded an inhibition of -26.1%. For `CSc1ccccc1NC(=O)CN(C)CC(=O)Nc1ccc(Cl)cc1[N+](=O)[O-]`, the inhibition was 18.7%. `O=C(NNS(=O)(=O)c1ccccc1)c1cnn(-c2ccc(Cl)cc2)c1C(F)(F)F` gave an inhibition of -3.7%. `Cc1cc(C2=NNC(=Nc3ccc(S(=O)(=O)N4CCOCC4)cc3)SC2)c(C)n1CC1CCCO1` (stereo not given) showed an inhibition of 6.71%. `CCN1CCN(C(c2cccnc2)c2cc(Cl)c3cccnc3c2O)CC1` (stereo not given) gave an inhibition of -101%. In the case of `CCOC(=O)N/N=C1\CC(C)S(=O)(=O)c2ccc(Cl)cc21` (stereo not given), the inhibition is reported as -26.8%. For `CCOC(=O)c1sc(NC(=O)CSc2nnc(-c3ccco3)o2)c(C(=O)OCC)c1C`, the inhibition was 19.2%. With `O=C(/C=C/Sc1ncn[nH]1)c1ccc(Cl)cc1` the inhibition was 105% (active). Work on `COc1ccc(Cl)cc1CSc1ncn[nH]1` yielded an inhibition of -7.32%. With `OCC1(Cc2ccccc2C(F)(F)F)CCN(Cc2ccncc2)CC1` the inhibition was 1.13%. `CN(C)c1ccc(/C=N/N(Cc2ccccc2)c2ccccc2)cc1` gave an inhibition of 1.37%. Compound `CCCCn1c(=S)[nH]c2ccccc2c1=O` has an inhibition of -18.6%. `CCCCOc1ccc(CON(C(C)=O)C(C)=O)cc1Cl` showed an inhibition of 10.1%. In the case of `CCCOc1ccc(C(=O)NCCc2ccccc2)cc1`, the inhibition is reported as 21.8%. For `O=C(Nc1nc2ccc(S(=O)(=O)N3CCCC3)cc2s1)C1CCCO1` (stereo not given), the inhibition was 9.58%. In the case of `Cn1c(C(=O)O)ccc1S(=O)(=O)N(Cc1ccccc1)Cc1ccccc1`, the inhibition is reported as 2.64%. `Clc1ccc(C[n+]2cc(-c3ccccc3)n3c2CCC3)cc1` gave an inhibition of 9.23%. With `CSCC[C@H](NC(=O)OC(C)(C)C)C(=O)N/N=C/c1cc2ccc(C)cc2nc1Cl` the inhibition was 73.9% (active). With `S=C(NNC(=S)NC1CC2CCC1C2)NC1CC2C=CC1C2` (stereo not given) the inhibition was 12.8%. With `CC(C)n1c(CN2CCN(Cc3ccccc3)CC2)nc2ccccc21` the inhibition was -0.64%. Work on `O=C(COc1cc(Cl)c(Cl)cc1Cl)NCCc1ccccn1` yielded an inhibition of -12.8%. `N/C(=N\S(=O)(=O)c1cc(C(F)(F)F)cc(C(F)(F)F)c1)c1cccs1` gave an inhibition of 34.7%. For `COc1ccc(CCNC(=O)CSc2nc(C)nc3c2oc2ccccc23)cc1OC`, the inhibition was 5.77%. Work on `COc1cc(C2C(C#N)=C(C)NC3=C2C(=O)CC(C)(C)C3)ccc1O` (stereo not given) yielded an inhibition of 49.1%. `O=C(CCN1C(=O)c2ccccc2C1=O)NCCCn1ccnc1` gave an inhibition of -1.9%. `CSc1nnc(SCc2nc3sc(C(=O)O)c(C)c3c(=O)[nH]2)s1` showed an inhibition of 3.13%. Compound `O=C(O)C1CC=CCC1C(=O)Nc1ccccc1C(=O)N1CCN(c2ccccc2)CC1` (stereo not given) has an inhibition of 12.7%. With `Cc1cc(=O)oc2cc(OCC(=O)Nc3nnc(C4CC4)s3)ccc12` the inhibition was 1.52%. In the case of `CCOC(=O)C1=C(C)N=c2s/c(=C\C(=O)OC)c(=O)n2C1c1ccc(OC)cc1` (stereo not given), the inhibition is reported as 89.2% (active). Compound `Cc1ccc(S(=O)(=O)N(C)C)cc1NC(=O)c1n[nH]c(=O)c2ccccc12` has an inhibition of 2.56%. With `CC(C)(C)c1nnc(NC(=O)C2c3ccccc3Oc3ccccc32)s1` the inhibition was 45.8%. For `Cc1ccc(OCC(=O)Nc2nnc(-c3ccco3)s2)cc1`, the inhibition was 82.2% (active). `O=C(NCCc1ccccn1)c1cccnc1Oc1ccc(Cl)cc1` showed an inhibition of 18.1%. `Cc1ccccc1-c1n[nH]c(=S)n1C` showed an inhibition of -13.1%. In the case of `Cc1ccc(-c2csc(NC(=O)c3cccs3)n2)cc1`, the inhibition is reported as 78.4% (active). With `Cc1nc2ccccc2nc1N/N=C/c1ccc(O)cc1O` the inhibition was 74.5% (active). With `Cc1ccc(OCC(=O)N/N=C\c2ccco2)c(C)c1` the inhibition was 12.7%. `CCOC(=O)Cn1c(-c2cccnc2Cl)nc2ccccc21` showed an inhibition of -1.12%. With `COc1ccc(CC(=O)NC(C)CCc2ccccc2)cc1` (stereo not given) the inhibition was -12.2%. `O=S(=O)(c1ccc(F)cc1)N1CC=C(c2ccccc2)CC1` showed an inhibition of 5.87%. With `C=C(C)Cn1c(C)cc(C)c(S(=O)(=O)c2ccccc2C)c1=O` the inhibition was 72.7% (active). `CCCCCCCCCCCCC(NC(C)=O)(C(=O)OCC)C(=O)OCC` gave an inhibition of 28.6%. With `COc1ccc(CCNC(=O)CSc2nc3[nH]ncc3c(=O)n2-c2cccc(C(F)(F)F)c2)cc1OC` the inhibition was 16.4%. Work on `Cc1cc(NC(=O)CSc2nc3ccccc3n2CC(C)C)no1` yielded an inhibition of -2.4%. In the case of `CCOC(=O)c1c(NC(=O)CSc2nnc(Cc3csc(N)n3)n2C)sc(C)c1C`, the inhibition is reported as 4.17%. `CCOC(=O)CSc1ccccn1` gave an inhibition of -0.03%. With `CC(C)(C)c1nc2ccccc2c(=O)n1N1C(=O)c2ccccc2C1=O` the inhibition was 71.3% (active). `Oc1ccc(N=Cc2c(O)ccc3ccccc23)cc1` showed an inhibition of 40.5%. Work on `COC(=O)c1c(C(=O)OC)c2n(c1C)CCS2` yielded an inhibition of 14.2%. Compound `COCCN(CCOC)C(=S)Nc1ccccc1Cl` has an inhibition of 15.1%. In the case of `Oc1c(Br)cccc1/C=N/Nc1c(F)c(F)c(F)c(F)c1F`, the inhibition is reported as 89.8% (active). In the case of `COc1ccccc1Cn1c(CO)nc2ccccc21`, the inhibition is reported as 6.99%. Compound `O=C1/C(=C/c2coc3ccc(O)cc3c2=O)SC(=S)N1c1ccccc1` has an inhibition of -12.8%. For `CCOC(=O)N1CCN(C(=O)c2ccc3c(c2)N(Cc2ccc(C)cc2)CCS3)CC1`, the inhibition was 76.8% (active). Work on `Nc1nnc(SCC(=O)NC2CCCc3ccccc32)s1` (stereo not given) yielded an inhibition of 12.6%. For `C[C@@H](NC(=O)OC(C)(C)C)c1nnc(S(=O)(=O)Cc2ccccc2)o1`, the inhibition was 86.2% (active). `O=C(CCC(=O)OCc1ccc(Cl)cc1)Nc1ccccc1` gave an inhibition of 0.59%. Work on `FC(F)(F)Oc1ccc(-c2cn3cccnc3n2)cc1` yielded an inhibition of 2.48%. For `CCn1c(SCC(=O)Nc2cccc(F)c2)nnc1-c1cc2cc(Br)ccc2o1`, the inhibition was 72.8% (active). In the case of `COC(=O)CSc1nccc(-c2cccs2)n1`, the inhibition is reported as -10.9%. For `CCn1c2ccccc2c2cc(CC(N)=O)ccc21`, the inhibition was 17.4%. With `O=C(c1ccc(Cl)cc1)c1cnc(Nc2ccccc2)s1` the inhibition was 70.1% (active). For `Cc1cccc(OCc2nnc(SCc3nc4cc(C(F)(F)F)ccc4c(=O)[nH]3)o2)c1`, the inhibition was 104% (active). `C=CCNC(=S)N/N=C/c1ccc(C)s1` gave an inhibition of -20%. `Cc1nnc(SCc2ccc(C(=O)c3ccc(Cl)cc3)o2)n1-c1ccccc1` showed an inhibition of 24.9%. `Cc1cc(Nc2ccc(N3CCOCC3)cc2)c2cccc(C)c2n1` showed an inhibition of -27.9%. `COc1ccc(CCN2C(=O)N(c3ccc(OC)cc3)C(=O)C2CC(=O)Nc2ccc(OC)cc2)cc1` (stereo not given) showed an inhibition of -32.7%. `O=C(Nc1ccc(C(=O)O)cc1)/C(=C/c1ccc([N+](=O)[O-])cc1)NC(=O)c1ccccc1` showed an inhibition of -5.43%. In the case of `O=C(CNCCC1=CCCCC1)Nc1ccccc1N1CCCCCC1`, the inhibition is reported as 72.9% (active). With `Cc1ccc(NC(=S)NC(NC(=O)Cc2cccc3ccccc23)C(Cl)(Cl)Cl)cc1` (stereo not given) the inhibition was 110% (active). Compound `CCOc1ccc(-c2n[nH]c(C)c2-c2ccccn2)c(O)c1` has an inhibition of 9.43%. Work on `CC/C(=N\NC(=S)NC(C)C)c1ccc(OC(F)F)cc1` yielded an inhibition of 11.9%. In the case of `CCOC(=O)C1=C(c2ccc(OC)cc2)C(=O)c2ccccc2C1=O`, the inhibition is reported as 102% (active). `N#Cc1c(C(F)(F)F)cc(-c2cccs2)nc1N1CCCCC1` gave an inhibition of 12.1%. `O=C(Nc1nnc(SCc2c(Cl)cccc2Cl)s1)C1CCCO1` (stereo not given) gave an inhibition of 18.8%. With `Cc1cccc(NC(=O)CSc2nnc(CCNC(=O)OC(C)(C)C)o2)c1C` the inhibition was -14.5%. `Cc1ccc(Nc2c3c(nc4ccccc24)CCC3)cc1` gave an inhibition of 17.5%. With `O=C(/C=C/c1ccc(Cl)c([N+](=O)[O-])c1)c1ccc(O)cc1` the inhibition was -208%. For `Cc1ccc(-n2c(SCC(=O)Nc3ccc4c(c3)OCO4)nnc2-c2ccoc2C)cc1`, the inhibition was 79.8% (active). For `CCCCSc1nc2c(c(=O)n1CC)SC(C)C2` (stereo not given), the inhibition was 97.1% (active). Work on `Cc1ccc(NC(=O)Nc2cccc(C(F)(F)F)c2)nc1` yielded an inhibition of -25.1%. With `Nc1nc(O)c(CC(=O)O)s1` the inhibition was 9.65%. In the case of `CC(C)(O)C#Cc1ccc(C(=O)N2CCC(C(N)=O)(N3CCCCC3)CC2)cc1`, the inhibition is reported as 20.2%. With `O=C(Nc1cccc(S(=O)(=O)NC2=NCCC2)c1)C1CCCCC1` the inhibition was 3.64%. `COC(=O)c1ccccc1OCC(=O)N1CCN(c2ccc(Cl)cc2)CC1` showed an inhibition of 22.2%. `COc1cc(/C=N/NC(=O)c2ccccc2)ccc1OS(=O)(=O)c1ccccc1` gave an inhibition of -6.49%. Work on `O=C(NN1C(=O)C2C(C1=O)C1C=CC2C12CC2)c1ccccc1Cl` (stereo not given) yielded an inhibition of 3.92%. With `COc1ccc(-c2cc(C(F)(F)F)nc(SCC(=O)Nc3ccc4c(c3)OCO4)n2)cc1OC` the inhibition was 22.4%. With `COc1ccc(OCCC(=O)c2ccc(OC)cc2)cc1` the inhibition was -4.29%. In the case of `O=C(Nc1ccc(Br)cn1)C1CCN(S(=O)(=O)c2cccs2)CC1`, the inhibition is reported as 42.9%.
